# Data from PubChem BioAssay (NCATS).
# Values joined by “and” are separate entries in the source; they are usually repeats but may differ in a detail not shown here. Equal entries are not always repeated. Records with an inconclusive call do not appear. Where a call stands in place of a potency, no number is given. The source holds several records for some structures; these can differ, active in one and inactive in another. Active and inactive are the calls of the source. Unless noted, the call rests on the fitted dose curve; in most records, active means well fitted curve in the direction sought with a large enough effect; inconclusive means small, poorly fitted or top-dose-only effect, or another doubt; inactive means no such curve, though single readings can be large; an effect the other way counts as inactive or inconclusive.
# Experiments:
# [1] = P-glycoprotein substrates identified in KB-8-5-11 adenocarcinoma cell line, qHTS therapeutic library screen (AID 1346987); further: nearly all actives have a fitted effect of over 65% in size; further: potency means the concentration at half of the fitted maximal effect
# Outline: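 P-gp-mediated resistance screen: KB-8-5-11 cells treated 72 h with compounds in dose-response. CellTiter-Glo viability.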
# [2] = NS1 protein of Zika virus - qHTS assay to identify small molecule inhibitors in human HEK 293 cells (AID 1347053); further: nearly all actives have a fitted effect of over 55% in size; further: potency means the concentration at half of the fitted maximal effect
# Outline: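 HEK 293; 20 h pre-culture, 37 C/5% CO2; cpd 1 h pre-infection; ZIKV MR766, MOI = 0.5, 24 h, 37 C; TR-FRET NS1 readout (two anti-NS1 Abs); norm. to no-virus vs infected.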
# [3] = molecular target: T1, Tyrosine-protein phosphatase non-receptor type substrate 1 (Homo sapiens) + Leukocyte surface antigen CD47 (Homo sapiens) (UniProt P78324+Q08722); assay: CD47-SIRPalpha protein protein interaction - LANCE assay qHTS validation (AID 1347057; active means well fitted curve in the direction sought with a large enough effect in the signal ratio, with a control signal flat, not every such curve was filed as active; the % refers to the signal ratio; further: series mostly up to about 38 µM)
# T1 sequence (P78324 whole entry, looked up): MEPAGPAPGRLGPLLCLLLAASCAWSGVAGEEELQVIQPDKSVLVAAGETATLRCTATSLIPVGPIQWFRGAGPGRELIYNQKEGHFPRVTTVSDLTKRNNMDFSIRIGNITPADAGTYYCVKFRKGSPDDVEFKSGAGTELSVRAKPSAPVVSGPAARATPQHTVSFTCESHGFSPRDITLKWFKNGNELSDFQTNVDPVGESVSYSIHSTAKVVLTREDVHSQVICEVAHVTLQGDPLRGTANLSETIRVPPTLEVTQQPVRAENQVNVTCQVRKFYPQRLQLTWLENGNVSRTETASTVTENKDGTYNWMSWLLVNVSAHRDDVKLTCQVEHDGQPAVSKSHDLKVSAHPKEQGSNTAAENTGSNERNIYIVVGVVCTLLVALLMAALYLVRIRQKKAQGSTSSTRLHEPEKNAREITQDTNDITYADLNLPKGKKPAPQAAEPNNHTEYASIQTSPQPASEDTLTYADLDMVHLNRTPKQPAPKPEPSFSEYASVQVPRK
# T1 sequence (Q08722 whole entry, looked up): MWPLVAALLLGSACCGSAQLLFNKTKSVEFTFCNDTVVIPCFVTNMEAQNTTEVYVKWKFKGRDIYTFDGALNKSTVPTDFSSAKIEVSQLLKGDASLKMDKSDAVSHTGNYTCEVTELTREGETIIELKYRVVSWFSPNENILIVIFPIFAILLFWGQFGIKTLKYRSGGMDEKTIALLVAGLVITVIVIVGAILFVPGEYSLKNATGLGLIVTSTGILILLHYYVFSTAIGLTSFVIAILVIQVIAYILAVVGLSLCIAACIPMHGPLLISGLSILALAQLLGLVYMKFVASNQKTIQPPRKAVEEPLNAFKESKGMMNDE
# Outline: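 First, His-tagged CD47 and Eu-labelled anti-His antibody met the compound for 30 min; next, site-specifically biotinylated SIRPalpha was added for 30 min; finally streptavidin-APC was added before reading the TR-FRET ratio.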
# [4] = molecular target: T1, Tyrosine-protein phosphatase non-receptor type substrate 1 (Homo sapiens) + Leukocyte surface antigen CD47 (Homo sapiens); assay: CD47-SIRPalpha protein protein interaction - Alpha assay qHTS validation (AID 1347059);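 further: bead proximity luminescence from CD47 binding SIRPalpha after compound preincubation with SIRPalpha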
# Outline: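 Biotinylated Avi-tagged SIRPalpha (25 nM) preincubated 30 min with compound, then His-tagged CD47 (12.5 nM) added 30 min; AlphaScreen with Ni-NTA acceptor and streptavidin donor beads. PBS pH 7.4, 0.05% IGEPAL, room temperature; 7-point titrations.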
# [5] = qHTS of pediatric cancer cell lines to identify multiple opportunities for drug repurposing: Primary screen for TC32 cells (AID 1347089); further: nearly all actives have a fitted effect of over 60% in size; further: potency means the concentration at half of the fitted maximal effect
# Outline: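 TC32 cells, 500-1,000/well in growth medium, compound-treated 48 h at 37 °C; viability from CellTiter-Glo luminescence. Primary screen: MIPE 11-point (0.78 nM–46 µM final), NPC 8-point (0.59 nM–46 µM final); confirmatory at 11-point dilutions.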
# [6] = qHTS of pediatric cancer cell lines to identify multiple opportunities for drug repurposing: Primary screen for DAOY cells (AID 1347090); further: nearly all actives have a fitted effect of over 55% in size; further: potency means the concentration at half of the fitted maximal effect
# Outline: (§1)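 Viability measured as metabolically active cells via CellTiter-Glo luminescence following 48 hours of compound exposure, 11-point dilutions in confirmatory testing. 500-1,000 cells/well plated 5 hours before dosing; controls were DMSO and 2.3 µM bortezomib.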
# [7] = qHTS of pediatric cancer cell lines to identify multiple opportunities for drug repurposing: Primary screen for SJ-GBM2 cells (AID 1347091); further: potency means the concentration at half of the fitted maximal effect
# Outline: as §1
# [8] = qHTS of pediatric cancer cell lines to identify multiple opportunities for drug repurposing: Primary screen for A673 cells (AID 1347092); further: nearly all actives have a fitted effect of over 45% in size; further: potency means the concentration at half of the fitted maximal effect
# Outline: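 A673 cells (500-1,000 cells/well) were treated 48 hours at 37 degrees C with compounds at 11-point (0.78 nM to 46 µM) or 8-point (0.59 nM to 46 µM) dilutions. Viability read by CellTiter-Glo luminescence; concentration-response curves fitted.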
# [9] = qHTS of pediatric cancer cell lines to identify multiple opportunities for drug repurposing: Primary screen for SK-N-MC cells (AID 1347093); further: potency means the concentration at half of the fitted maximal effect
# Outline: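 Metabolically active cells were quantified by ATP-dependent luminescence (CellTiter-Glo, 15 min at room temperature) following 48 h treatment. Cells had been plated at 500-1,000 per well and settled for 5 h beforehand.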
# [10] = qHTS of pediatric cancer cell lines to identify multiple opportunities for drug repurposing: Primary screen for BT-37 cells (AID 1347094); further: potency means the concentration at half of the fitted maximal effect
# Outline: (§2)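 Plated cells (500-1,000 per well, growth media) were allowed to settle for 5 hours, treated with compound dilutions for 48 hours, then lysed with CellTiter-Glo for 15 min at room temperature before luminescence reading.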
# [11] = qHTS of pediatric cancer cell lines to identify multiple opportunities for drug repurposing: Primary screen for NB-EBc1 cells (AID 1347095); further: potency means the concentration at half of the fitted maximal effect
# Outline: as §2
# [12] = qHTS of pediatric cancer cell lines to identify multiple opportunities for drug repurposing: Primary screen for U-2 OS cells (AID 1347096); further: nearly all actives have a fitted effect of over 50% in size; further: potency means the concentration at half of the fitted maximal effect
# Outline: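 Viability after 48 h compound treatment at 37C, 500-1,000 cells/well, read as ATP luminescence with CellTiter-Glo. Primary screens used 11-point (MIPE, 0.78 nM-46 µM) or 8-point (NPC, 0.59 nM-46 µM) final concentrations; follow-up screens used 11-point dilutions.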
# [13] = qHTS of pediatric cancer cell lines to identify multiple opportunities for drug repurposing: Primary screen for Saos-2 cells (AID 1347097); further: nearly all actives have a fitted effect of over 40% in size; further: potency means the concentration at half of the fitted maximal effect
# Outline: as §2
# [14] = qHTS of pediatric cancer cell lines to identify multiple opportunities for drug repurposing: Primary screen for SK-N-SH cells (AID 1347098); further: nearly all actives have a fitted effect of over 65% in size; further: potency means the concentration at half of the fitted maximal effect
# Outline: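 Cells (500-1,000/well) rested 5 h, then received compounds for 48 h; metabolically active cells were measured by CellTiter-Glo luminescence. Final concentrations spanned up to 46 µM (MIPE, 11-point) or 0.59 nM-46 µM (NPC, 8-point) in primary screens, 11-point in follow-ups.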
# [15] = qHTS of pediatric cancer cell lines to identify multiple opportunities for drug repurposing: Primary screen for NB1643 cells (AID 1347099); further: nearly all actives have a fitted effect of over 50% in size; further: potency means the concentration at half of the fitted maximal effect
# Outline: as §2
Structure (SMILES),Potency [1],Potency [2],outcome [3],Potency [4],Potency [5],Potency [6],Potency [7],Potency [8],Potency [9],Potency [10],Potency [11],Potency [12],Potency [13],Potency [14],Potency [15]
CCN(CC)CCOc1ccc(Nc2ncc3cc(-c4c(Cl)cccc4Cl)c(=O)n(C)c3n2)cc1,166 nM (active),166 nM (active),inactive,inactive,6580 nM (active),187 nM (active),418 nM (active),118 nM (active),0.105 µM (active),6.11 µM (active),1.48 µM (active),1180 nM (active),296 nM (active),242 nM (active),3720 nM (active)
NC(=O)Cc1cccc(C(=O)c2ccccc2)c1N,inactive,inactive,,,inactive,inactive,inactive,inactive,inactive,inactive,inactive,inactive,inactive,inactive,inactive
COc1cc(OC)c(C(=O)CCCN2CCCC2)c(OC)c1,inactive,inactive,,,inactive,inactive,inactive,inactive,inactive,inactive,inactive,inactive,inactive,inactive,inactive
CC(C)c1nc(CN(C)C(=O)N[C@H](C(=O)N[C@@H](Cc2ccccc2)C[C@H](O)[C@H](Cc2ccccc2)NC(=O)OCc2cncs2)C(C)C)cs1,inactive,inactive,,,inactive,inactive,,,10.5 µM (active),inactive,23.7 µM (active),inactive,inactive,,
Cc1ccc(NC(=O)c2ccc(CN3CCN(C)CC3)cc2)cc1Nc1nccc(-c2cccnc2)n1,inactive,inactive,,,inactive,inactive,inactive,,inactive,inactive,inactive,inactive,inactive,34400 nM (active),inactive
O=C(O)CCNC(=O)c1ccc(N=Nc2ccc(O)c(C(=O)O)c2)cc1,inactive,inactive,,,inactive,inactive,inactive,,,inactive,inactive,inactive,inactive,,inactive
C=CCc1cc(OC)c(O)c(C(=O)NCCO)c1,inactive,inactive,,,,inactive,inactive,inactive,inactive,inactive,inactive,inactive,inactive,inactive,inactive
CCCCc1ccc2nc(NC(=O)OC)[nH]c2c1,11.8 nM (active) and 111 nM (active),1.32 µM (active) and inactive,,,,26.6 nM (active),1 nM (active) and 106 nM (active),9.3 nM (active) and 21.1 nM (active),5.3 nM (active) and 26.6 nM (active),43.2 nM (active) and 61.7 nM (active),1 nM (active) and 106 nM (active),,9.3 nM (active) and 29.9 nM (active),,inactive
CCC1=C(C)CN(C(=O)NCCc2ccc(S(=O)(=O)NC(=O)NC3CCC(C)CC3)cc2)C1=O (configuration not stated),inactive,inactive,,,inactive,inactive,inactive,,inactive,inactive,inactive,inactive,inactive,inactive,inactive
CC(S)C(=O)NCC(=O)O (configuration not stated),inactive,inactive,,,inactive,inactive,inactive,,inactive,inactive,inactive,inactive,inactive,inactive,
CC(C)c1ccc2oc3nc(N)c(C(=O)O)cc3c(=O)c2c1,inactive,inactive,,,inactive,inactive,inactive,,inactive,inactive,inactive,inactive,inactive,inactive,inactive
CN(C)C(=O)COC(=O)Cc1ccc(OC(=O)c2ccc(N=C(N)N)cc2)cc1,inactive,inactive,,,inactive,inactive,inactive,,,inactive,,inactive,inactive,inactive,inactive
NS(=O)(=O)c1cc(C(=O)O)c(NCc2ccco2)cc1Cl,inactive,inactive,,,inactive,inactive,inactive,,inactive,inactive,inactive,inactive,inactive,inactive,inactive
CCOc1cc(CC(=O)N[C@@H](CC(C)C)c2ccccc2N2CCCCC2)ccc1C(=O)O,inactive,inactive,,,,inactive,inactive,inactive,4.69 µM (active),inactive,inactive,inactive,inactive,inactive,
